Results: PubChem BioAssay (Tox21)
Values without a mark were called inactive. Records with an inconclusive call do not appear. A call without a number means that no potency is given here. The source made the active and inactive calls. Calls come from the whole dose curve; as a rule, active = well fitted curve in the direction sought with a large enough effect in the repeat runs; inconclusive = weak or mixed curves; inactive = no such curve, though single readings can be large; an effect the other way counts as inactive or inconclusive.

Legend:
[1] = qHTS RealTime-Glo MT Cell Viability Assay in HepG2 cells - 40 hour (AID 1224870); note: nearly all actives have a fitted effect of over 50% in size
In short: (§1)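 Real-time viability: cells seeded at 600 per well together with NanoLuc and cell-permeant prosubstrate, compounds added after 5 h incubation. Luminescence tracked at 0, 8, 16, 24, 32 and 40 h of exposure.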

[2] = A CellTox Green Cytotoxicity Assay to monitor cytotoxicity in HEK293 cells - 40 hour (AID 1224871); note: nearly all actives have a fitted effect of over 45% in size; note: potency is the fitted concentration of half-maximal effect
In short: (§2)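 Fluorescence intensity, read at 0, 8, 16, 24, 32 and 40 h of compound treatment, reflected dye binding to DNA of dead HEK293 cells; compounds (23 nL, DMSO) were added 5 h after plating cells with reagent.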

[3] = qHTS RealTime-Glo MT Cell Viability Assay in HEK293 cells - 16 hour (AID 1224872); note: top concentration of the series differs between compounds; nearly all actives have a fitted effect of over 50% in size
In short: (§3)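 Viability tracked continuously by luminescence as live cells reduce a prosubstrate for NanoLuc; HEK293 cells preincubated 5 h, compound-treated at 37 C, and read at 0, 8, 16, 24, 32 and 40 h.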

[4] = qHTS RealTime-Glo MT Cell Viability Assay in HepG2 cells - 8 hour (AID 1224873); note: nearly all actives have a fitted effect of over 55% in size
In short: as §1

[5] = qHTS RealTime-Glo MT Cell Viability Assay in HEK293 cells - 40 hour (AID 1224874); conditions: RealTime-Glo luminescence; max response: stronger effect = lower value; note: nearly all actives have a fitted effect of over 50% in size
In short: (§4)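 Viable HEK293 cells reduce a cell-permeant prosubstrate; the product diffuses out and is consumed by NanoLuc in the medium to give light. Compounds went in after a 5 h incubation and plates were read over the treatment course.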

[6] = A CellTox Green Cytotoxicity Assay to monitor cytotoxicity in HEK293 cells - 24 hour (AID 1224875); note: nearly all actives have a fitted effect of over 45% in size; note: potency is the fitted concentration of half-maximal effect
In short: as §2

[7] = A CellTox Green Cytotoxicity Assay to monitor cytotoxicity in HepG2 cells - 16 hour (AID 1224876); note: nearly all actives have a fitted effect of over 45% in size; note: potency is the fitted concentration of half-maximal effect
In short: (§5)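 Using 1536-well format, dye-containing HepG2 suspension was seeded, allowed 5 h at 37 C/5% CO2, dosed by pintool with compounds, positive and negative controls, and imaged for fluorescence across 40 h.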

[8] = qHTS RealTime-Glo MT Cell Viability Assay in HepG2 cells - 32 hour (AID 1224877); note: nearly all actives have a fitted effect of over 55% in size
In short: (§6)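 Viability was tracked continuously by NanoLuc luminescence from prosubstrate reduced by living HepG2 cells, at successive time points over 40 h of compound exposure. Cells with reagent were preincubated 5 h at 37 °C before compound addition.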

[9] = A CellTox Green Cytotoxicity Assay to monitor cytotoxicity in HepG2 cells - 24 hour (AID 1224878); note: nearly all actives have a fitted effect of over 45% in size; note: potency is the fitted concentration of half-maximal effect
In short: as §5

[10] = A CellTox Green Cytotoxicity Assay to monitor cytotoxicity in HepG2 cells - 40 hour (AID 1224879); note: nearly all actives have a fitted effect of over 40% in size; note: potency is the fitted concentration of half-maximal effect
In short: as §5

[11] = qHTS RealTime-Glo MT Cell Viability Assay in HEK293 cells - 0 hour (AID 1224880)
In short: as §4

[12] = A CellTox Green Cytotoxicity Assay to monitor cytotoxicity in HEK293 cells - 32 hour (AID 1224881); note: nearly all actives have a fitted effect of over 40% in size; note: potency is the fitted concentration of half-maximal effect
In short: as §2

[13] = A CellTox Green Cytotoxicity Assay to monitor cytotoxicity in HepG2 cells - 0 hour (AID 1224882); note: nearly all actives have a fitted effect of over 35% in size; note: potency is the fitted concentration of half-maximal effect
In short: as §5

[14] = A CellTox Green Cytotoxicity Assay to monitor cytotoxicity in HepG2 cells - 32 hour (AID 1224883); note: nearly all actives have a fitted effect of over 50% in size; note: potency is the fitted concentration of half-maximal effect
In short: as §5

[15] = A CellTox Green Cytotoxicity Assay to monitor cytotoxicity in HEK293 cells - 8 hour (AID 1224884); note: nearly all actives have a fitted effect of over 35% in size; note: potency is the fitted concentration of half-maximal effect
In short: as §2

[16] = qHTS RealTime-Glo MT Cell Viability Assay in HepG2 cells - 16 hour (AID 1224885); note: nearly all actives have a fitted effect of over 50% in size
In short: as §6

[17] = qHTS RealTime-Glo MT Cell Viability Assay in HEK293 cells - 24 hour (AID 1224886)
In short: as §3

[18] = qHTS RealTime-Glo MT Cell Viability Assay in HEK293 cells - 8 hour (AID 1224887)
In short: as §4

[19] = A CellTox Green Cytotoxicity Assay to monitor cytotoxicity in HEK293 cells - 16 hour (AID 1224888); note: nearly all actives have a fitted effect of over 35% in size; note: potency is the fitted concentration of half-maximal effect
In short: as §2

[20] = qHTS RealTime-Glo MT Cell Viability Assay in HepG2 cells - 0 hour (AID 1224889); note: nearly all actives have a fitted effect of over 50% in size
In short: as §6

| Compound | Potency [1] | Potency [2] | Potency [3] | Potency [4] | max response [5] [%] | Potency [6] | Potency [7] | Potency [8] | Potency [9] | Potency [10] | Potency [11] | Potency [12] | Potency [13] | Potency [14] | Potency [15] | Potency [16] | Potency [17] | Potency [18] | Potency [19] | Potency [20] |
| --- | --- | --- | --- | --- | --- | --- | --- | --- | --- | --- | --- | --- | --- | --- | --- | --- | --- | --- | --- | --- |
| O=Cc1cccc([N+](=O)[O-])c1 | inactive | inactive | inactive | inactive | 5.4 | inactive | inactive | inactive | inactive | inactive | inactive | inactive | inactive | inactive | inactive | inactive | inactive | inactive | inactive | inactive |
| COC(=O)c1ccc(C)cc1C1=NC(C)(C(C)C)C(=O)N1 (stereo unspecified) | inactive | inactive | inactive | inactive | 5.2 | inactive | inactive | inactive | inactive | inactive | inactive | inactive | inactive | inactive | inactive | inactive | inactive | inactive | inactive | inactive |
| CN(C)CCCSc1ccccc1NC(=O)/C=C/c1ccccc1 | inactive | 19 µM (active) | inactive | inactive | -11.2 | 19 µM (active) | 21.3 µM (active) | inactive | 19 µM (active) | 19 µM (active) | inactive | 19 µM (active) | 19 µM (active) | 19 µM (active) | 16.9 µM (active) | inactive | inactive | inactive | 16.9 µM (active) | inactive |
| CC(C)(C)c1nnc(NS(=O)(=O)c2ccccc2)s1 | inactive | inactive | inactive | inactive | 2.61 | inactive | inactive | inactive | inactive | inactive | inactive | inactive | inactive | inactive | inactive | inactive | inactive | inactive | inactive | inactive |
| Nc1cc(=O)[nH]c(N)n1 | inactive | inactive | inactive | inactive | 0.787 | inactive | inactive | inactive | inactive | inactive | inactive | inactive | inactive | inactive | inactive | inactive | inactive | inactive |  | inactive |
| CCOC(=O)c1c(C)n(C)c2ccc(O)cc12 | inactive | inactive | inactive | inactive | -25.6 | inactive | inactive | inactive | inactive | inactive | inactive | inactive | inactive | inactive | inactive | inactive | inactive | inactive |  | inactive |
| CC(=O)CC(C)(C)C1CCCCC1 | inactive | inactive | inactive | inactive | 9.93 | inactive | inactive | inactive | inactive | inactive | inactive | inactive | inactive | inactive | inactive | inactive | inactive | inactive | inactive | inactive |
| CC(C)(O)C#CC(C)(C)O | inactive | inactive | inactive | inactive | 4.69 | inactive | inactive | inactive | inactive | inactive | inactive | inactive | inactive | inactive | inactive | inactive | inactive | inactive | inactive | inactive |
| CC(C)NCC(O)c1ccc(NS(C)(=O)=O)cc1 (stereo unspecified) | inactive | inactive | inactive | inactive | 4.96 | inactive | inactive | inactive | inactive | inactive | inactive | inactive | inactive | inactive | inactive | inactive | inactive | inactive | inactive | inactive |
| CCOC(=O)c1cccc(N)c1 | inactive | inactive | inactive | inactive | 3.26 | inactive | inactive | inactive | inactive | inactive | inactive | inactive | inactive | inactive | inactive | inactive | inactive | inactive |  | inactive |
| NC(=O)c1ccc(N)cc1 | inactive | inactive | inactive | inactive | -2.31 | inactive | inactive | inactive | inactive | inactive | inactive | inactive | inactive | inactive | inactive | inactive | inactive | inactive |  | inactive |
| CCCCCCCCCCCCCCCCC | inactive | inactive | inactive | inactive | 5.06 | inactive | inactive | inactive | inactive | inactive | inactive | inactive | inactive | inactive | inactive | inactive | inactive | inactive | inactive | inactive |
| N=c1nc(N2CCCCC2)cc(N)n1O | inactive | inactive | inactive | inactive | -2.32 | inactive | inactive | inactive | inactive | inactive | inactive | inactive | inactive | inactive | inactive | inactive | inactive | inactive | inactive | inactive |
